# Reference: PubChem BioAssay AID588689 (Southern Research Specialized Biocontainment Screening …, 2011)
# About 1,000 (0.29%) of roughly 340,000 compounds were called active. Rule as the data show it: inconclusive = inhibition above about 29% without an active follow-up result; inactive = below that. Not all results are given here. Potency and affinity values are given separately.
# Target: Genome polyprotein (Dengue virus type 2 (strain 16681-PDK53)) (UniProt P29991)
# Assay: Dengue-2 NS5 methyltransferase inhibitors, primary screen, biochemical, confirmation dose response (AID 588689)
# Settings: Dengue-2 NS5 methyltransferase capping enzyme assay, at 25 µM, stronger effect = higher value
# [1] = measured here: pilot screen replicate inhibition
# Genome polyprotein (Dengue virus type 2 (strain 16681-PDK53)), sequence (P29991 whole entry, looked up): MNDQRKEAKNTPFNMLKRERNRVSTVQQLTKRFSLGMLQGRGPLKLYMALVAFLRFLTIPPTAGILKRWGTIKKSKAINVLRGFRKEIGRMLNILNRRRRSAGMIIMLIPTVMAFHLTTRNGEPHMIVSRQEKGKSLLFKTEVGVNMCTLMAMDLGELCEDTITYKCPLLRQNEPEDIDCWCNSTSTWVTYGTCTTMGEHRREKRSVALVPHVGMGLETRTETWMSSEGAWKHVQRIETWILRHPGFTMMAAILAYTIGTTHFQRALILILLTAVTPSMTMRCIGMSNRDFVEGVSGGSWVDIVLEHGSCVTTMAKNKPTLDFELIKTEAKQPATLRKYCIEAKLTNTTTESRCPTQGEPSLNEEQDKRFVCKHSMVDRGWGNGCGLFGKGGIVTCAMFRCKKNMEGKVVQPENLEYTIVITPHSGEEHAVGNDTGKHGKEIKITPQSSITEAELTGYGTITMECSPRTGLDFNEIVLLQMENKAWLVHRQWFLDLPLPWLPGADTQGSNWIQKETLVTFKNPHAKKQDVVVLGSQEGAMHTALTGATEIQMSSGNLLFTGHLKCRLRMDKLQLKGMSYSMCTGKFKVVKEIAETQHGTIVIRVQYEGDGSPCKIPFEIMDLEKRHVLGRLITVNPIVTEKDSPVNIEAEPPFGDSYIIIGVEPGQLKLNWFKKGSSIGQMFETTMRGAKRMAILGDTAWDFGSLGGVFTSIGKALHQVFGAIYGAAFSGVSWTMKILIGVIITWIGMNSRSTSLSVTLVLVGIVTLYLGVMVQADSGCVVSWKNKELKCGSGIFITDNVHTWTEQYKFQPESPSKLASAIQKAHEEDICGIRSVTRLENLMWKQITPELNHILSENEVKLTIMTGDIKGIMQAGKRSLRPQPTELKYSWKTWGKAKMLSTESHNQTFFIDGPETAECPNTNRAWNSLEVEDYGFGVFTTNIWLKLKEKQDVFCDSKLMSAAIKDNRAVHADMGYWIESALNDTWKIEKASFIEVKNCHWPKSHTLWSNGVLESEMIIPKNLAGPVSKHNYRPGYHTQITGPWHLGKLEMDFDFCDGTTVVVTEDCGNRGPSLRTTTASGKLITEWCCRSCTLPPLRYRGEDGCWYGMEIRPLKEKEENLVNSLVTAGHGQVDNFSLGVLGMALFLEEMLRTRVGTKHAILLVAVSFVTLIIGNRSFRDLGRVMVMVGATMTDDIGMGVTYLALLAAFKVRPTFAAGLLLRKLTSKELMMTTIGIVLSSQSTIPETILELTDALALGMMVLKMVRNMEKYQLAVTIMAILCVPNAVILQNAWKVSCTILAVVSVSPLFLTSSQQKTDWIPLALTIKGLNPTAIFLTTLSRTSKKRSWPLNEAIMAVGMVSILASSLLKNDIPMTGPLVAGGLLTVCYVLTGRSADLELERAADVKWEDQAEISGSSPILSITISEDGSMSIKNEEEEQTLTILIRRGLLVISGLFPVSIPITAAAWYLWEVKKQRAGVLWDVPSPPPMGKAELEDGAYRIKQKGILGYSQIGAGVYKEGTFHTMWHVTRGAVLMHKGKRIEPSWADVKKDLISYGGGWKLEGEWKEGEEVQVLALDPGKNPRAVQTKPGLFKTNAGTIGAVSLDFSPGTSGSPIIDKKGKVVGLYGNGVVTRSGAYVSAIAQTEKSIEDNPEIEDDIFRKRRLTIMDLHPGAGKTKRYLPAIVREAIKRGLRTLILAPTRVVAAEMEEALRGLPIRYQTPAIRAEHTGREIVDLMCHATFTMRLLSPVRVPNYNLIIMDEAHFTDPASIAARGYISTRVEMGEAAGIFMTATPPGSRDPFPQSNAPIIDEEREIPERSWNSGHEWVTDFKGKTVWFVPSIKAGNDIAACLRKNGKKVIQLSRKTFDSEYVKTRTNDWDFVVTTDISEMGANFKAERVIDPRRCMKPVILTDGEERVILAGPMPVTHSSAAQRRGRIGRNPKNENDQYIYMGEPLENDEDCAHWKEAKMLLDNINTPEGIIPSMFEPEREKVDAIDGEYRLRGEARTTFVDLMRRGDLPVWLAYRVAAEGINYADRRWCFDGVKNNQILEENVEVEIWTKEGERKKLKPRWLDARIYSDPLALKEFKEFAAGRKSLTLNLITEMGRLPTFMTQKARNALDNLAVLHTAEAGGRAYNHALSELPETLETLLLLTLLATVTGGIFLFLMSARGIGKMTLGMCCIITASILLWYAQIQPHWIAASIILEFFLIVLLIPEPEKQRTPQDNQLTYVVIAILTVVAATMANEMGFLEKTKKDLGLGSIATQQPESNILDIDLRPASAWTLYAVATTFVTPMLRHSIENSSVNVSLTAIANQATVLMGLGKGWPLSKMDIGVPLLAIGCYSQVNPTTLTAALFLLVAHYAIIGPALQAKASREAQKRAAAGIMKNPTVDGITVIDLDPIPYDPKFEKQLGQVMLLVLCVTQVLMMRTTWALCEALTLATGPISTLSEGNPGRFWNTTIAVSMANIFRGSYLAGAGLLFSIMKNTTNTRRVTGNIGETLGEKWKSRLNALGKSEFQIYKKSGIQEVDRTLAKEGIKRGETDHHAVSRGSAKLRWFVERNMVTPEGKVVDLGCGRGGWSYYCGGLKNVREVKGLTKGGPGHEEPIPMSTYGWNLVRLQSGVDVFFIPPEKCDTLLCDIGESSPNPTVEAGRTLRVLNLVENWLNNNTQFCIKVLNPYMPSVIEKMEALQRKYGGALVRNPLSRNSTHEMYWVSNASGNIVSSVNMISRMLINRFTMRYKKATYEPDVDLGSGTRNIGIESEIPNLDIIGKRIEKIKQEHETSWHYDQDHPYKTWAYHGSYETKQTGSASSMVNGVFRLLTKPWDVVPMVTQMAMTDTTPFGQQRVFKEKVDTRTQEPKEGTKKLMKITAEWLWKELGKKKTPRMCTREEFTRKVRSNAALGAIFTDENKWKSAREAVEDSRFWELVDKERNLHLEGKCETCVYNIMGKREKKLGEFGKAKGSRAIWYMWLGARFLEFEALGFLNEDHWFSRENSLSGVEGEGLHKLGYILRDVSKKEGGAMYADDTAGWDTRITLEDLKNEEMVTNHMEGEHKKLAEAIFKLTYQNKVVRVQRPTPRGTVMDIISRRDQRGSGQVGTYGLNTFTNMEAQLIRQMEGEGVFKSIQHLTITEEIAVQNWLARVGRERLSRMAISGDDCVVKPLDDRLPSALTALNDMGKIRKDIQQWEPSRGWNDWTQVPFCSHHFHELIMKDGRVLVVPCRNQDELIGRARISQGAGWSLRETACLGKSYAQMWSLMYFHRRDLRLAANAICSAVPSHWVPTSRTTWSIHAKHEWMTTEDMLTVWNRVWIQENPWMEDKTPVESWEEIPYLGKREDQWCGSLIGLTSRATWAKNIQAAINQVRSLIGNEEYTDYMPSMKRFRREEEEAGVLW
Structure (SMILES),inhibition,inhibition [1] [%]
COCCCN(Cc1ccco1)C(=O)CSc1nc2ncccc2[nH]1,-4.52% (inactive),
Cc1oc(-c2ccccc2Cl)nc1CS(=O)CC(=O)NCCCN1CC(C)CC(C)C1 (configuration not stated),2.33% (inactive),
COc1ccc(/C=C2\Oc3cc(OCC(=O)N4CC(O)C[C@H]4C(=O)O)ccc3C2=O)cc1OC (some centres not stated),-10.1% (inactive),
COc1cccc(/C=C2\Oc3cc(OCC(=O)N4CCC[C@H]4C(=O)O)ccc3C2=O)c1,2.17% (inactive),
CC(=O)CCS(=O)(=O)c1ccc(Oc2ccc(S(=O)(=O)CCC(C)=O)cc2)cc1,3.83% (inactive),
Cc1cccc(S(=O)(=O)Nc2nc3ccccc3nc2Nc2cccc(C(=O)O)c2)c1,27.7% (inactive),
O=C(O)c1cccc(Nc2nc3ccccc3nc2NS(=O)(=O)c2ccc(F)cc2)c1,8.81% (inactive),
COc1cccc(Nc2nc3ccccc3nc2NS(=O)(=O)c2cccs2)c1,16.4% (inactive),3.81
CC(=O)Nc1ccc(S(=O)(=O)Nc2nc3ccccc3nc2Nc2ccccc2)cc1,-18.8% (inactive),
O=C(O)c1cccc(Nc2nc3ccccc3nc2NS(=O)(=O)c2ccccc2)c1,19.8% (inactive),
O=C(O)c1ccc(Nc2nc3ccccc3nc2NS(=O)(=O)c2cccs2)cc1,19.7% (inactive),
CCc1ccc(/C=C2\SC(=S)N(CCCC(=O)N(CCO)c3ccccc3)C2=O)cc1,2.75% (inactive),
Cc1ccc(-c2nc3ccccc3[nH]2)cc1NC(=O)c1sc2cc(Cl)ccc2c1Cl,-3.63% (inactive),
CCC(C)C(NC(=O)c1ccccc1NC(=O)c1ccccc1)C(=O)O (configuration not stated),-1.16% (inactive),
O=C(NNC(=O)c1ccccc1-n1cccc1)c1cccc(Cl)c1,-3.46% (inactive),
CCCC(C)NNC(=O)c1cc2ccccc2[nH]1 (configuration not stated),0% (inactive),
COc1ccc(Cl)cc1Nc1nc(-c2sc(NC(=O)C(C)(C)C)nc2C)cs1,-12% (inactive),
Cc1ccc(-c2cccc(C3CC=CC4C3C(=O)N(Cc3ccccc3)C4c3cc(C)ccc3F)c2)cc1 (configuration not stated),-5.46% (inactive),
COc1cc(S(=O)(=O)Nc2cccc(C)c2)ccc1NC(=O)c1ccncc1,-1.47% (inactive),
N#CC1=C(N)C2=CCCC[C@H]2[C@H](c2cccc(F)c2)C1(C#N)C#N,-4.34% (inactive),

Structure (SMILES),inhibition,inhibition [1] [%]
CC(=O)Nc1ccc(C=NNc2ccc(S(=O)(=O)Nc3ccccc3C(=O)O)cc2[N+](=O)[O-])cc1,12.4% (inactive),
COc1cc(C=NNc2ccc(S(=O)(=O)Nc3ccccc3C(=O)O)cc2[N+](=O)[O-])ccc1O,17.4% (inactive),
COc1ccc(C=NNc2ccc(S(=O)(=O)Nc3ccccc3C(=O)O)cc2[N+](=O)[O-])c(OC)c1,17% (inactive),
O=C(O)c1ccccc1NS(=O)(=O)c1ccc(NN=Cc2ccccc2F)c([N+](=O)[O-])c1,9.54% (inactive),
CCOc1ccc(OCC)c(S(=O)(=O)n2cnc(C)c2)c1,4.27% (inactive),
CC(C)N1CCc2c(sc(NC(=O)c3ccco3)c2C(N)=O)C1,-17.8% (inactive),
O=C(NN=C1CCN(Cc2ccccc2)CC1)c1ccccc1,-11% (inactive),
CSc1nc(N)nc2c1ncn2CC(=O)NCCCc1ccccc1,-9.58% (inactive),-1.21
Cc1cc(O)c(C(C)C)cc1N=Cc1cc([N+](=O)[O-])ccc1O,73.1% (inactive),
Cc1cc(O)c(C(C)C)cc1N=Cc1ccccc1O,73.5% (inactive),
CN(C(=O)c1cc(C(=O)N(C)c2ccccc2)cc([N+](=O)[O-])c1)c1ccccc1,-8.48% (inactive),
Cc1ccc(C(=O)c2coc3cc([N+](=O)[O-])c(O)c([N+](=O)[O-])c23)cc1,8.29% (inactive),
Cc1oc2ccc(O)cc2c1C(=O)c1ccc([N+](=O)[O-])cc1,-2.6% (inactive),
COc1ccc(OC)c(C(=O)c2c(C)oc3cc([N+](=O)[O-])c(O)c([N+](=O)[O-])c23)c1,25.1% (inactive),
Cc1oc2ccc(O)cc2c1C(=O)c1ccc(Br)cc1,1.53% (inactive),
CCc1ccc(NC(=O)Cn2ncc3c4ccccc4n(C)c3c2=O)cc1,-6.09% (inactive),
CCCOc1ccc(C(=O)CCC(=O)Nc2ccc(N3CCN(C)CC3)cc2)cc1,-15.3% (inactive),
COC(=O)c1c(NC(=O)/C=C/C(=O)O)sc(C)c1-c1ccc(C)cc1,-1.47% (inactive),
CCOC(=O)c1c(NC(=O)/C=C\C(=O)O)sc(C)c1-c1ccccc1,-5.1% (inactive),
CCOC(=O)c1c(C)nn(-c2ccc(NC(=O)/C=C/C(=O)O)cc2)c1C,-3.06% (inactive),

Structure (SMILES),inhibition,inhibition [1] [%]
COC(=O)c1c(NC(=O)/C=C/C(=O)O)sc(Cc2ccccc2)c1C,8.38% (inactive),
COC(=O)c1c(NC(=O)/C=C/C(=O)O)sc(C)c1-c1ccc(C)c(C)c1,18.9% (inactive),
CCOC(=O)c1c(NC(=O)/C=C/C(=O)O)sc(C)c1-c1ccc(F)cc1,23.7% (inactive),
Cc1sc(NC(=O)/C=C/C(=O)O)c(C(N)=O)c1-c1ccc(C(C)(C)C)cc1,15.2% (inactive),
CCc1c(C)sc(NC(=O)/C=C/C(=O)O)c1C(N)=O,-7.73% (inactive),
NC(=O)C1(N2CCCCC2)CCN(C2CC(=O)N(Cc3cccs3)C2=O)CC1 (configuration not stated),-7.74% (inactive),
O=C(N/N=C/c1ccccc1O)C(=O)Nc1ccccn1,-0.76% (inactive),
CCCn1c(SCc2cc(=O)[nH]c3ccccc23)nc2c1c(=O)n(C)c(=O)n2C,-2.04% (inactive),-0.155
Cc1ccccc1Cn1c(CN2CCN(C(=O)c3ccco3)CC2)nc2c1c(=O)n(C)c(=O)n2C,-5.56% (inactive),
CCc1ccc(NS(=O)(=O)c2ccc3oc(=O)ccc3c2)cc1,1.32% (inactive),1.83
O=C(NCc1ccccc1)c1cccc(S(=O)(=O)NCc2ccccc2)c1,-6.73% (inactive),
O=C(Nc1ccc(C(F)(F)F)cc1)C1CCCCN1S(=O)(=O)c1ccccc1 (configuration not stated),-9.59% (inactive),
COc1ccc(-n2nc(C(=O)NCC(=O)N(C)Cc3ccccc3)c3ccccc3c2=O)cc1,-2.44% (inactive),
Cc1ccccc1N1C(=O)C(Cl)=C(N2CCN(c3ccccc3)CC2)C1=O,-3.27% (inactive),
CCc1ccccc1N1C(=O)c2cccc3c(N4CCOCC4)c([N+](=O)[O-])cc(c23)C1=O,-4.86% (inactive),
Cc1ccccc1N1C(=O)C(Cl)=C(N2CCCCCC2)C1=O,-0.78% (inactive),
O=C1C(Cl)=C(N2CCCCC2)C(=O)N1c1ccccc1Cl,16.1% (inactive),
O=C1C(Cl)=C(N2CCCCCC2)C(=O)N1c1ccccc1Cl,8.59% (inactive),
